Bioassay records (PubChem BioAssay)
A selection: hits, their analogues and other compounds. The true share with any hit is near 27%.
sEH act = soluble epoxide hydrolase (human) activation. AID 717. 0.04% of 91,000 active. activation, % at 2 µM. purified human sEH enzymatic activity, activator screen; in the data active means activation above about 37%
CYP2C9 inhib = inhibitors of human CYP2C9. inhibition, % at 5 µM. P11712. CYP2C9 Supersomes, luciferin-H conversion, luminescence. 20% of 96,000 active;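 active means blocking of liver enzyme CYP2C9 beyond about 50% at 5 µM, limit read from the data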
CYP2C19 inh = human CYP2C19 inhibition; P33261; 21% of 96,000 active; inhibition, % at 5 µM; AID 778; CYP2C19 Supersomes, luciferin-H EGE luminescence, 30 min;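 active means CYP2C19 inhibition above a set limit at 5 µM in the primary screen, cut at about 50% in these data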;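 further: plate controls were negative control wells for no effect and 2.5 mM tranylcypromine positive control for full effect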
Target sequence (P33261 whole entry, looked up): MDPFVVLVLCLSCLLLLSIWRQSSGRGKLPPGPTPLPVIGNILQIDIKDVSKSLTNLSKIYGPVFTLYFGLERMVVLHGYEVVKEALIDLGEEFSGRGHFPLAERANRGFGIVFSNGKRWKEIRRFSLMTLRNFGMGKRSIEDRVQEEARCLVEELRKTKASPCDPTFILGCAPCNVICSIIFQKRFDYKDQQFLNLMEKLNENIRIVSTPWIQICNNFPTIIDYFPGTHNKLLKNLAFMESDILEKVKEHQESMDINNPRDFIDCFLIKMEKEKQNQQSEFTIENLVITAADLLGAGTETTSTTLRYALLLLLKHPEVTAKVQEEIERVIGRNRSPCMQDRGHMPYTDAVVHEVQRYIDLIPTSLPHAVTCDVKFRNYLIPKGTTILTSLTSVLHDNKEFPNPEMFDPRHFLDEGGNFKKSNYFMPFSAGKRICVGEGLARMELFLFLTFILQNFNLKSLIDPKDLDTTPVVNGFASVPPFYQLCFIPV
CYP2C9 act = increases human cytochrome P450 2C9 activity; 1.4% of 96,000 active; recombinant CYP2C9, luciferin-H conversion, luminescence; active compounds read high; factor 1 = untreated enzyme, 0 = blocked; P11712; activation factor at 5 µM;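 active means activation factor of 2 or more for CYP2C9 at a 5 µM dose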;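 further: 0 = sulfaphenazole-blocked wells and 1 = vehicle-only wells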
sEH inhibitor = soluble epoxide hydrolase (human) inhibition; P34913; recombinant human sEH enzymatic activity assay; inhibition, % at 2 µM; 0.34% of 91,000 active; in the data active means inhibition above about 80%
CYP2C19 activ = cytochrome P450 2C19 (human) activation; recombinant CYP2C19, luciferin-H EGE luminescence; active compounds read high; 0 = fully inhibited enzyme, 1 = untreated enzyme; AID 1025; P33261; activation factor at 5 µM; 96,000 tested, under 10 active;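 active means activation factor of at least 2 at 5 µM in the primary screen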;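 further: 0 = wells with 2.5 mM tranylcypromine and 1 = vehicle-only wells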
Starred values were filed as active, the others as inactive; / = no result given.

SMILES	sEH act	CYP2C9 inhib	CYP2C19 inh	CYP2C9 act	sEH inhibitor	CYP2C19 activ
CCSc1nnc(NC(=O)C(CC)(C(F)(F)F)C(F)(F)F)s1	-8	98*	33	0	9	0.7
CCN(CC)S(=O)(=O)c1cccc(NC(=O)COC(=O)CCc2nc3ccccc3s2)c1	2	-125	9	2.3*	1	0.9
COC(=O)c1sc(S(=O)(=O)N2CCCCC2C(=O)O)c(C(=O)OC)c1C (stereo unspecified)	0	-14	-12	1.1	3	1.1
COc1ccc(-n2c(Cc3cccn3C)nnc2SCC(=O)Nc2ccccc2)cc1	-4	80*	25	0.2	4	0.8
CCS(=O)(=O)Nc1ccc(C(=O)CC2(O)C(=O)Nc3ccccc32)cc1 (stereo unspecified)	22	1	-12	1	-20	1.1
CC(C)CC1(C)NC(=O)N(CCN2C(=O)c3ccccc3C2=O)C1=O (stereo unspecified)	-9	48	75*	0.5	11	0.2
CCc1c(C(=O)NC2CCCC2)csc1C	18	2	13	1	-14	0.9
O=c1sc2ccccc2n1CCOc1ccccc1	-6	88*	98*	0.1	4	0
COC(=O)c1ccc(CSc2ncnc3ccccc23)o1	3	46	70*	0.5	-5	0.3
O=C1C(C=NCCCn2ccnc2)=C(O)c2ccccc21	2	/	/	/	-2	/
N#CCCn1c(C(C#N)(CCC#N)CCC#N)nc2ccccc21	/	-8	-12	1.1	/	1.1
CC1CCCN(C(=O)CSc2cnc3ccccc3n2)C1 (stereo unspecified)	8	11	50*	0.9	-5	0.5
Cc1ccc(NC(=O)CSc2nnnn2-c2ccc3c(c2)OCO3)cc1C	-29	/	/	/	28	/
CCN(CC)C(=O)COc1ccc(Br)cc1Cl	20	26	82*	0.7	-22	0.2
CCOc1ccc(C(=O)Nc2ccc(N3CCCC3)cc2)cc1	0	-20	3	1.2	3	1
Cc1cc(S(=O)(=O)N(Cc2ccc3c(c2)OCO3)CC2CCCO2)ccc1-n1cnnn1 (stereo unspecified)	14	69*	95*	0.3	-12	0.1
CCOC(=O)C(C)Sc1nc(-c2cccs2)ccc1C#N (stereo unspecified)	/	96*	91*	0	/	0.1
CSc1ccc(S(=O)(=O)Nc2ccc3c(c2)OCCO3)cc1	/	48	68*	0.5	/	0.3
COc1ccc(NC(=O)NCCCN2CCCC2=O)c(OC)c1	1	9	54*	0.9	-1	0.5
COc1ccccc1CCn1c(N)c(C#N)c2nc3ccccc3nc21	13	55*	38	0.4	-16	0.6
CCn1c(SCC(=O)Nc2sc(C)c(C)c2C#N)nnc1C(C)C	10	91*	98*	0.1	-9	0
COc1ccc(C(=O)OCC(=O)c2cc(OC)ccc2OC)c(OC)c1	/	-213	86*	3.1*	/	0.1
COc1ccc(OCC(=O)Nc2ncc3c(n2)CC(C)(C)CC3=O)cc1	-4	2	-1	1	8	1
NCCN1CCN(CCN)CC1	-9	7	-15	0.9	5	1.1
O=C(COc1ccc(Br)cc1)Nc1ccc([N+](=O)[O-])cn1	13	-9	20	1.1	-10	0.8
SMILES	sEH act	CYP2C9 inhib	CYP2C19 inh	CYP2C9 act	sEH inhibitor	CYP2C19 activ
OCCCc1nc2n(n1)C(c1ccccc1)C=C(c1ccccc1)N2 (stereo unspecified)	7	-2	-1	1	-3	1
COCCCNC(=O)CN1C(=O)CSc2ncccc21	/	-5	30	1.1	/	0.7
CCCC(c1nnnn1CCOC)N1CCN(c2cccc(OC)c2)CC1 (stereo unspecified)	/	26	34	0.7	/	0.7
O=C(Nc1nc(-c2ccc3c(c2)OCCO3)cs1)c1ccc(S(=O)(=O)N2CCCCC2)cc1	-11	36	7	0.6	12	0.9
CC1(C)NC(=O)N(CC(O)CN(Cc2ccccc2)Cc2ccccc2)C1=O (stereo unspecified)	-18	28	85*	0.7	17	0.2
COC(=O)c1cnn(C(=O)c2cc(OC)ccc2Br)c1N	1	-102	19	2*	-1	0.8
CCn1c2ccccc2c2nnc(SCc3ccccc3)nc21	/	25	27	0.7	/	0.7
CC(C)SCCCOc1ccc(C(C)(C)C)cc1	-4	3	-4	1	1	1
Cc1ccc(C(=O)NCCn2cc(SCC(=O)Nc3nnc(C)s3)c3ccccc32)cc1	/	80*	60*	0.2	/	0.4
CC(C)OC(=O)c1cccnc1SCC(=O)N(C)c1ccccc1	-13	34	69*	0.7	11	0.3
CC(C)C(=O)Nc1ccc(Nc2ccccc2)cc1	-8	55*	55*	0.4	6	0.5
COCCNC(=O)C(c1cccs1)N(C(=O)Cn1nnc2ccccc21)c1ccc(OC)cc1 (stereo unspecified)	-5	/	/	/	6	/
